Assay [1] in a line: stimulators of nuclear beta-catenin in C2C12, primary screen, imaging, WNT3A-conditioned medium, mouse C2C12, NPC library (AID 1117326; in the data active means nuclear beta-catenin stimulation mostly above about 4.2%, no sharp cut-off; inactive means mostly below about 10%). Conditions: stronger effect = higher value.
Assay [2] in a line: stimulators of insulin release from INS-1E, primary screen, cell-based, 5 mM glucose, NPC library (AID 1117329;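 active means compound raises insulin release from rat beta cells at 5 mM glucose, no numeric limit stated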). Conditions: rat INS-1E insulin secretion, at 10 µM, stronger effect = higher value.
A short description of assay [3]: growth inhibition of GSK3B-pretreated HCT116 cells – cell-based, CellTiter-Glo, 0.2 to 20 µM (AID 1117336;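 active means compounds lowering colon cancer cell viability after pretreatment blocking the GSK3B kinase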). Conditions: HCT116 viability after GSK3B inhibitor, at 20 µM, stronger effect = higher value.
Assay [4] is described as follows: inhibition of endothelial tube formation, primary screen, imaging, VEGF stimulated, CD31 staining, tube area, NPC library (AID 1117340;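 active means compound that reduces growth-factor-driven endothelial tube area in a mixed cell culture, no cutoff stated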). The settings on record: VEGF-stimulated ADSC/ECFC co-culture, at 10 µM, stronger effect = higher value.
The nature of assay [5]: glucagon-like peptide 1 release enhancers, primary assay, NCI-H716 cell line, NPC library (AID 1117341;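 active means compound raises GLP1 secretion from the human gut endocrine cells, with no numeric limit stated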). Conditions: NCI-H716 cells, at 10 µM, stronger effect = higher value.
Assay [6] is described as follows: HCT116 colon cancer cell growth inhibition, primary screen, CellTiter-Glo luminescence, NPC library (AID 1117342;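 active means compounds that lower survival of HCT116 colon cancer cells in the luminescence readout, no numeric limit stated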). The settings on record: at 20 µM (top of the series).
The nature of assay [7]: CellTiter-Glo luminescent readout of SW480 viability loss, NPC library primary (AID 1117343;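 active means compounds that lower viability of the colon cancer cells in the luminescence readout, with no numeric limit stated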). Conditions: CellTiter-Glo luminescence; at 20 µM (top of the series) unless noted.
The nature of assay [8]: decreased DLD-1 cellular survival, CellTiter-Glo luminescent readout, NPC compound collection, primary HTS (AID 1117346;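 active means compounds that lower survival of DLD-1 colon cancer cells in the luminescence readout, no cutoff given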). Conditions: DLD-1 viability, CellTiter-Glo luminescence; at 20 µM (top of the series).
A short description of assay [9]: differential killing of epithelial or mesenchymal cells, primary screen, imaging, PC-3E GFP, TEM4-18 mCherry, co-culture (AID 1345086;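 active means compounds killing one labelled cell type while sparing the other, by normalised counts and ratio limits, not self-fluorescent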;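 on all read-outs here: cells exposed to compound for 72 h before imaging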;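 on red/green cell ratio (normalised): normalised mesenchymal count divided by normalised epithelial count so high means epithelial killing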). Conditions: imaging cell counts, at 1 µM; for red/green cell ratio (normalised): actives lie on both sides, counts scaled to control wells, 1 = unselective.
Assay [10] is described as follows: sensitizers of A549 cells to miR-34 induction, primary screen, imaging, A549 dox-inducible miR-34, nuclei and caspase counts (AID 1347080). Conditions: A549 miR-34 inducible, Hoechst nuclei count, 48 h.
Assay [11] in a line: survival rescue of mitochondrial mutant cells in low glucose, primary screen, MELAS cybrids, Rieske KO mouse fibroblasts, CellTiter-Glo (AID 1508586;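 active means mean z-score across replicates of 1.96 or higher in either the MELAS or the Rieske mutant cell line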;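 further: z relative to plate mean and SD of compound and empty wells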).
The target of assay [12] is NAD(+) hydrolase SARM1 (Homo sapiens) (UniProt Q6SZW1). The assay can be described thus: SARM1 TIR NADase inhibitors, cell lysate, NAD-Glo luminescence (AID 1508614;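 active means compound whose remaining NAD level is above about 45 nM, limit read from the data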). Conditions: SAM-TIR HEK293T lysate NADase, at 1 µM, stronger effect = higher value.
NAD(+) hydrolase SARM1 (Homo sapiens), sequence (Q6SZW1 whole entry, looked up): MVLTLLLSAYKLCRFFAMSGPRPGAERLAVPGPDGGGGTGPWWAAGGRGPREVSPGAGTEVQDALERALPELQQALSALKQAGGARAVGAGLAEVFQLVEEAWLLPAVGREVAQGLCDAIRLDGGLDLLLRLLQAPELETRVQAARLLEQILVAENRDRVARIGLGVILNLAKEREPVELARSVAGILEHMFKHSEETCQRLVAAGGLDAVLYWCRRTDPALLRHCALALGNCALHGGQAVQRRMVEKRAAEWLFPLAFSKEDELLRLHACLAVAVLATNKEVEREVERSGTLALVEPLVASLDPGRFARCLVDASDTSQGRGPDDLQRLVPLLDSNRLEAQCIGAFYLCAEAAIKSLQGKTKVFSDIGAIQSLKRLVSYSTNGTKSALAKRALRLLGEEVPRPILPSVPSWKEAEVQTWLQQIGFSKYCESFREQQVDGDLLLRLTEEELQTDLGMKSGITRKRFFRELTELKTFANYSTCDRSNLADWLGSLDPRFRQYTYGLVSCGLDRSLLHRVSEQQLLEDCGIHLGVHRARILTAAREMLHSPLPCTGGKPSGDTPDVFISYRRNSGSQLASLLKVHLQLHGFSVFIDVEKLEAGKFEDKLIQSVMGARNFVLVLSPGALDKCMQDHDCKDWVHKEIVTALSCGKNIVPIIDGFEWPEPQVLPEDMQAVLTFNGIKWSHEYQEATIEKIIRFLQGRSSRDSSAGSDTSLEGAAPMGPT
Assay [13] is described as follows: hESC survival regulators, cell-based (AID 493140; call rule not given here;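 further: cells exposed to compounds for four days before counting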). Conditions: human embryonic stem cell survival screen; stronger effect = higher value.
Assay [14] can be described thus: liver-stage malaria parasite growth inhibition, primary screen, cell-based, HepG2, luciferase luminescence, HepG2 viability (AID 624349; in the data active means parasite load remaining mostly below about 12%, no sharp cut-off; inactive means mostly above about 10%;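 further: 100% = mean of DMSO negative control wells on the same plate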). The settings on record: P. berghei liver stage in HepG2, luciferase luminescence, concentration not given here; parasite load remaining: stronger effect = lower value; viability: measured here: HepG2 viability without parasites.
[15] abbreviates: measured here: epithelial PC-3E GFP cell survival.
Setting [16] is: measured here: mesenchymal TEM4-18 mCherry cell survival.
Setting [17] is: stronger effect = lower value, cell number ratio, induced over uninduced.
[18] abbreviates: measured here: relative caspase fold change +Dox/-Dox.
Setting [19] is: measured here: total cells with miR-34 induction, stronger effect = lower value.
Setting [20] is: measured here: total cells without miR-34 induction.
[21] abbreviates: MELAS cybrid survival, CellTiter-Glo 48 h, stronger effect = higher value.
The mark [22] stands for this setting: Rieske KO mouse fibroblast survival, CellTiter-Glo 72 h.

Where “and” joins values, the source holds several entries; their conditions need not be identical. Equal values may be shown once. Calls of active or inactive are those of the source.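 How the source made its calls, unless noted: active means compounds whose cell count with miR-34 switched on is under 0.7 times the count with it off; inactive means the rest.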

`CCN(CC)CCNC(C(=O)OCCC(C)C)c1ccccc1` (stereo unspecified): the nuclear beta-catenin stimulation in assay [1] (at 10 µM) was -0.8% (inactive); in assay [1] (stimulation, at 2 µM) it was -0.5%. For the same compound, the insulin secretion stimulation in assay [2] was 32.4% (active). The viability decrease in assay [3] is 6.1% (inactive). Further, the tube area decrease in [4] was -3.9% (inactive). For the same compound, the GLP1 secretion stimulation in assay [5] is 8.2% (inactive). Besides, the inhibition of viability in [6] was 0.2% (inactive). Besides, the viability decrease (inhibition) in assay [7] was 26.1% (inactive); in assay [8], 9.9% (inactive). In addition, the red/green cell ratio (normalised) in assay [9] was 1.16 (inactive). The figures for the normalised cell number in assay [9] (setting [15]) and in [9] (setting [16]) were 0.66 and 0.76, respectively. In addition, the fold change is 0.979 (inactive) in assay [10] (setting [17]) and 0.754 in assay [10] (setting [18]). The cell count in assay [10] (setting [19]) turned out to be 8430; in assay [10] (setting [20]), 8620. The z-score in assay [11] (setting [21]) was 0.328 (inactive); in assay [11] (setting [22]), 0.121. Also, the remaining NAD in [12] was 10 nM (inactive).

Regarding `CC(=O)Nc1ncc([N+](=O)[O-])s1`, the nuclear beta-catenin stimulation is -0.3% (inactive) in assay [1] (at 10 µM) and 0.5% in assay [1] (stimulation, at 2 µM). For the same compound, the insulin secretion stimulation in assay [2] was -2.2% (inactive). The viability decrease in assay [3] was 4.2% (inactive). The tube area decrease in assay [4] is 5.9% (inactive). Also, in assay [5], the GLP1 secretion stimulation is -1.7% (inactive). In [6], the inhibition of viability was 12% (inactive). In addition, the viability decrease (inhibition) in [7] was 9.6% (inactive); in [8], 13.5% (inactive). Also, the red/green cell ratio (normalised) in assay [9] was 1.12 (inactive). Further, the normalised cell number was determined as 0.93 in assay [9] (setting [15]) and 1.04 in assay [9] (setting [16]). Moreover, the fold change is 0.863 (inactive) and 0.891 (inactive) in assay [10] (setting [17]); 1.13 and 1.04 in [10] (setting [18]). The cell count in assay [10] (setting [19]) was 8350 and 8950; in [10] (setting [20]) it was 9670 and 10000. In addition, the z-score in assay [11] (setting [21]) was -0.179 (inactive); in assay [11] (setting [22]), -0.168. In assay [12], the remaining NAD is 10 nM (inactive).

As to `Cc1ncc(CO)c(CO)c1O`, the survival in assay [13] was 7.67 (inactive). Also, the parasite load remaining in [14] is 121% (inactive) and 68.6% (inactive) and 52.2% (inactive). For the same compound, in assay [14], the viability is 108% and 75.6% and 94.6%. For the same compound, the nuclear beta-catenin stimulation was 0.1% (inactive) in assay [1] (at 10 µM) and 0.9% in assay [1] (stimulation, at 2 µM). For the same compound, in assay [2], the insulin secretion stimulation was -1.8% (inactive). The viability decrease in assay [3] is 4.5% (inactive). Moreover, the tube area decrease in [4] was -14.1% (inactive). Moreover, the GLP1 secretion stimulation in assay [5] was 3.1% (inactive). Also, the inhibition of viability in assay [6] is -18.3% (inactive). For the same compound, the viability decrease (inhibition) is 23.7% (inactive) in assay [7] and 3.95% (inactive) in assay [8]. Moreover, the red/green cell ratio (normalised) in [9] was 0.91 (inactive). The normalised cell number in [9] (setting [15]) was found to be 1.07; in assay [9] (setting [16]), 0.97. Further, the fold change is 0.859 (inactive) and 0.971 (inactive) and 0.904 (inactive) in assay [10] (setting [17]); 1.28 and 0.606 and 6.28 in assay [10] (setting [18]). The cell count in assay [10] (setting [19]) was 9040 and 7900 and 12400; in [10] (setting [20]), 10500 and 8140 and 13700. Besides, the z-score in assay [11] (setting [21]) was -0.22 (inactive) and 0.248 (inactive); in assay [11] (setting [22]) it was -0.0864 and 0.109. Also, in assay [12], the remaining NAD was 10 nM (inactive).

In the case of `CCOc1ccc2nc(S(N)(=O)=O)sc2c1`, in assay [14], the parasite load remaining is 32.3% (inactive) and 52.3% (inactive). In addition, the viability in [14] is 171% and 98.2%. The nuclear beta-catenin stimulation in [1] (at 10 µM) is 1.3% (inactive); in assay [1] (stimulation, at 2 µM) it was 0.1%. In assay [2], the insulin secretion stimulation is -2.2% (inactive). The viability decrease in assay [3] is 16.7% (inactive). For the same compound, the tube area decrease in assay [4] was 20.8% (inactive). Moreover, in assay [5], the GLP1 secretion stimulation is 2.1% (inactive). Besides, in [6], the inhibition of viability is -30% (inactive). Further, the viability decrease (inhibition) in [7] is 85.7% (active); in assay [8] it was 7.15% (inactive). The red/green cell ratio (normalised) in assay [9] is 0.96 (inactive). Besides, the figures for the normalised cell number in [9] (setting [15]) and in [9] (setting [16]) were 0.89 and 0.86, respectively. The fold change in assay [10] (setting [17]) is 0.841 (inactive) and 0.925 (inactive); in [10] (setting [18]), 3.81 and 2.83. Also, the cell count in assay [10] (setting [19]) was 10500 and 10700; in assay [10] (setting [20]), 12500 and 11500. Besides, the z-score is -0.477 (inactive) in [11] (setting [21]) and 0.458 in assay [11] (setting [22]). Also, the remaining NAD in [12] is 10 nM (inactive).

(Values after PubChem BioAssay.)
